Assay results taken from PubChem BioAssay (NCATS).
Records with an inconclusive call do not appear. Activity calls are given as the source filed them. Unless noted, calls follow the shape of the dose curve; as a rule, active = well fitted cell-killing curve with a large enough effect; inconclusive = small, poorly fitted or top-dose-only effect; inactive = flat fitted curve, though single readings scatter.

Columns and labels:
[1] = Cell Viability - LYMP2-025 (AID 976);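 also: series mostly up to about 92 µM; plate controls were DMSO only for no effect and tetraoctylammonium bromide control for full effect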
Procedure, shortened: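 In qHTS format, LYMP2-025 lymphoblastoid cells in complete culture medium received compound for 24 hr; ATP-based CellTiter-Glo signal gave viability, with AC50 derived by Hill equation.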

[2] = Cell Viability - LYMP2-002 (AID 977);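 also: series mostly up to about 92 µM; compound exposure lasted 24 h at 37 °C; plate controls were DMSO only for no effect and 92 µM tetraoctylammonium bromide for full effect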
Procedure, shortened: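 Human lymphoblastoid LYMP2-002 cells, 2500 per well, exposed to compounds for 24 h at 37 C in complete medium; viability read as intracellular ATP by CellTiter-Glo luminescence, AC50 from Hill fits.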

[3] = Cell Viability - LYMP2-006 (AID 978); also: series mostly up to about 92 µM; % is scaled to controls: 0 for no effect and ±100 for the full control effect; nearly all actives have a fitted effect of over 60% in size
Procedure, shortened: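 Human lymphoblastoid cells, 2500 per well, were preincubated 5 hr at 37 C, then exposed to compounds for 24 hr at 37 C in complete medium. Viability was read as intracellular ATP by CellTiter-Glo luminescence; AC50 from Hill-equation fits of qHTS concentration-response data.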

[4] = Cell Viability - LYMP2-007 (AID 979);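 also: cells exposed to compound for 24 h before reading; 0% = DMSO only and the negative end = 92 µM tetraoctylammonium bromide; nearly all actives have a fitted effect of over 60% in size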
Procedure, shortened: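 Acute toxicity is scored as a concentration-dependent fall in intracellular ATP in human lymphoblastoid cells treated 24 hr at 37 C, measured by luciferase luminescence; Hill-equation modelling yields AC50.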

[5] = Cell Viability - LYMP2-008 (AID 980); also: % is scaled to controls: 0 for no effect and ±100 for the full control effect; nearly all actives have a fitted effect of over 60% in size
Procedure, shortened: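 Acute cytotoxicity is scored as concentration-dependent loss of cellular ATP in a human lymphoblastoid line after 24 hr treatment at 37 C. ATP is quantified by luciferase luminescence.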

[6] = Cell Viability - LYMP2-010 (AID 981); also: % is scaled to controls: 0 for no effect and ±100 for the full control effect; nearly all actives have a fitted effect of over 55% in size
Procedure, shortened: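 Acute toxicity is scored as a concentration-dependent loss of cellular ATP in human lymphoblastoid cells after 24 hr compound exposure in complete medium. Tetraoctylammonium bromide is the positive control.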

[7] = Cell Viability - LYMP2-012 (AID 982);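 also: cellular ATP by luciferase luminescence where a drop means cytotoxicity; cells exposed to compound for one day before reading; 0% = DMSO only and full loss = 92 µM tetraoctylammonium bromide; nearly all actives have a fitted effect of over 55% in size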
[8] = Cell Viability - LYMP2-014 (AID 983);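 also: series mostly up to about 92 µM; plate controls were DMSO only for no effect and 92 µM tetraoctylammonium bromide for full effect; nearly all actives have a fitted effect of over 50% in size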
Procedure, shortened: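 Decrease in intracellular ATP after 24 hr treatment at 37 C, measured by luciferase luminescence, indicated cytotoxicity. Concentration-response data were fitted with the standard Hill equation to give AC50.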

[9] = Cell Viability - LYMP2-016 (AID 984); also: % is scaled to controls: 0 for no effect and ±100 for the full control effect; nearly all actives have a fitted effect of over 55% in size
Procedure, shortened: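 Human lymphoblastoid cells (LYMP2-016), 2500/well in complete medium, preincubated 5 hr at 37 C, then compound-treated 24 hr at 37 C. Intracellular ATP read by CellTiter-Glo luminescence after 30 min at room temperature; AC50 from Hill-equation concentration-response fits.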

[10] = Cell Viability - LYMP2-018 (AID 985);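 also: compound exposure lasted 24 hr at 37 °C; plate controls were DMSO only for no effect and tetraoctylammonium bromide at 92 µM for full effect; nearly all actives have a fitted effect of over 50% in size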
Procedure, shortened: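 Acute cytotoxicity is scored as a concentration-dependent drop in intracellular ATP after 24 hr exposure of the lymphoblastoid line in complete culture medium, measured by luciferase luminescence. Potency is expressed as AC50 from Hill modelling.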

[11] = Cell Viability - LYMP2-020 (AID 986);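 also: series mostly up to about 92 µM; plate controls were DMSO only for no effect and tetraoctylammonium bromide at 92 µM for full effect; nearly all actives have a fitted effect of over 55% in size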
Procedure, shortened: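 Acute cytotoxicity in a human lymphoblastoid line is scored as a concentration-dependent fall in cellular ATP after 24 hr at 37 C in complete medium. The positive control is tetraoctylammonium bromide, and potency is given as Hill-fit AC50.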

[12] = Cell Viability - LYMP2-022 (AID 987)
Procedure, shortened: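 Acute toxicity in a human lymphoblastoid line is scored as decreased intracellular ATP after 24 hr compound treatment at 37 C. ATP is measured by CellTiter-Glo luminescence; curves are fitted with the Hill equation to give AC50.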

[13] = Cell Viability - LYMP2-024 (AID 988);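 also: plate controls were DMSO only for no effect and 92 µM tetraoctylammonium bromide for full effect; nearly all actives have a fitted effect of over 60% in size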
Procedure, shortened: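 Acute toxicity is measured as concentration-dependent loss of intracellular ATP in a human lymphoblastoid line treated 24 hours at 37 C. Luciferase luminescence quantifies ATP; AC50 values come from standard Hill-equation modelling.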

[14] = Cell Viability - LYMP2-026 (AID 989); also: % is scaled to controls: 0 for no effect and ±100 for the full control effect; nearly all actives have a fitted effect of over 50% in size
Procedure, shortened: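 Concentration-dependent loss of intracellular ATP in human lymphoblastoid cells after 24 hr at 37 C, quantified by luciferase luminescence. AC50 derived from standard Hill equation.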

[15] = Cell Viability - LYMP1-002 - Assay at 24 hr (AID 993); also: % is scaled to controls: 0 for no effect and ±100 for the full control effect
Procedure, shortened: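 qHTS, LYMP1-002 lymphoblastoid, 24 h cpd, 37 C, CellTiter-Glo ATP luminescence; AC50 via Hill eq.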

[16] = Cell Viability - LYMP1-002 - Assay at 40 hr (AID 994)
Procedure, shortened: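 Viability in the human lymphoblastoid line was measured as intracellular ATP via CellTiter-Glo after 40 hr compound exposure. Tetraoctylammonium bromide served as positive control.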

[17] = qHTS Assay for Identification of Small Molecule Inducers of Hypoxia Response (AID 2120; active = well fitted curve in the direction sought with a large enough effect in the signal ratio, with a control signal flat, not every such curve was filed as active; the % refers to the signal ratio; also: 0% is about no effect)
Procedure, shortened: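 Induction of beta-lactamase reporter activity was measured in CellSensor HRE-bla ME-180 cells after 17 h compound treatment at 37 degrees C, using CCF4 substrate and the 460nm/530nm emission ratio to derive AC50 values.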

[18] = target: Androgen receptor (Homo sapiens) (UniProt P10275); assay: qHTS assay for small molecule agonists of androgen receptor signaling (AID 588515; active = well fitted curve in the direction sought with a large enough effect in the signal ratio, with a control signal flat; the % refers to the signal ratio; also: % is scaled to controls: 0 for no effect and ±100 for the full control effect); details: AR-UAS-bla HEK293, beta-lactamase ratio, agonist 16 h; stronger effect = higher value
Androgen receptor (Homo sapiens), sequence (P10275 whole entry, looked up): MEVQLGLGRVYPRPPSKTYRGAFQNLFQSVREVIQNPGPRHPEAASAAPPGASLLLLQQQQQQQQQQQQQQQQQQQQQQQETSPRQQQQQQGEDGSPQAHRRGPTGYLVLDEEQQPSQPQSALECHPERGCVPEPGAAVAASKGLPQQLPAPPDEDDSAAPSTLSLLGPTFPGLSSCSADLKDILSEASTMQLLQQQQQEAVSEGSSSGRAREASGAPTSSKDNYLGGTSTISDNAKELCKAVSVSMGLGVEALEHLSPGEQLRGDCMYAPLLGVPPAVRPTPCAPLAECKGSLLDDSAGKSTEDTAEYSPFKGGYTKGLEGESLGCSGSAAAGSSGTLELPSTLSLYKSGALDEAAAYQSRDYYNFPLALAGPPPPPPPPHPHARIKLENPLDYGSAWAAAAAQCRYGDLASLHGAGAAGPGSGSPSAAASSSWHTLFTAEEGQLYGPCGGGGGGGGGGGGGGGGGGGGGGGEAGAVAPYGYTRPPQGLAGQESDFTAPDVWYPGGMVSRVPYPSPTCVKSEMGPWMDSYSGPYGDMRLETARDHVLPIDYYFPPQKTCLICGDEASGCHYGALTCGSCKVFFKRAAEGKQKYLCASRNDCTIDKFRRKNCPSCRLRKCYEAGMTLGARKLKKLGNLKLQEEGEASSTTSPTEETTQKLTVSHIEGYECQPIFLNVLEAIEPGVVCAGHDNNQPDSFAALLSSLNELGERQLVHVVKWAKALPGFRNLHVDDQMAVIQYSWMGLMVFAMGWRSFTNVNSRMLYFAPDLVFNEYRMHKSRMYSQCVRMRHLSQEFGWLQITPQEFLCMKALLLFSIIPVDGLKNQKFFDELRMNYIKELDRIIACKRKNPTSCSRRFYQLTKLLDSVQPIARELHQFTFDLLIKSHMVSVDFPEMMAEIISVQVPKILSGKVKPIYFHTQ
Procedure, shortened: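 EC50 and efficacy came from Hill fits of titrations (up to 92 uM) normalized to 30 nM R1881 as 100% and DMSO as 0%. Compound exposure was 16 h at 37 C on AR-UAS-bla HEK293 cells, with a 405/460/530 nm CCF4 fluorescence read.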

[19] = target: Estrogen receptor (Homo sapiens) (UniProt P03372); assay: qHTS assay for small molecule agonists of estrogen receptor alpha signaling (AID 588514; calls by dose curve;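 also: 0% = vehicle only and 100% = reference agonist; nearly all actives have a fitted effect of over 70% in size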)
Estrogen receptor (Homo sapiens), sequence (P03372 whole entry, looked up): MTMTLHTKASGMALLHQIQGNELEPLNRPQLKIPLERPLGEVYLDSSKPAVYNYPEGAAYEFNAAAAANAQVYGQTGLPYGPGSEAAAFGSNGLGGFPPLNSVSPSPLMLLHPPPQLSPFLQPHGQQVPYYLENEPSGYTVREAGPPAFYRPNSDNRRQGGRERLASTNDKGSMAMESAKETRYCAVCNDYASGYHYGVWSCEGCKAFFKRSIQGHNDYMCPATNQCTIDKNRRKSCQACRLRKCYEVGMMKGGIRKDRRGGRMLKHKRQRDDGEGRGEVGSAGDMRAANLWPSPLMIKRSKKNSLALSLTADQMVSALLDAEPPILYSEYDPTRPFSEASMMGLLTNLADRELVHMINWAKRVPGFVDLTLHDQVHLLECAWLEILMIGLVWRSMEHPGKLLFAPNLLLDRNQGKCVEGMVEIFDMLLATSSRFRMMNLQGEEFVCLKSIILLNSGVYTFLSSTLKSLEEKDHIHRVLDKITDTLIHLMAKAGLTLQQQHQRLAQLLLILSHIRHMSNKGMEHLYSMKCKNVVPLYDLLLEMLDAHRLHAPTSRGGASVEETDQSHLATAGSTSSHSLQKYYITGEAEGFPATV
Procedure, shortened: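 Reporter-gene assay. […] controls beta-lactamase in HEK 293 GripTite cells; after 18 hrs with compound, CCF4 substrate is added for 2 hrs and fluorescence is read.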

CC(C)(O)C(=O)O
inactive: Potency [1] | Potency [2] | Potency [3] | Potency [4] | Potency [5] | Potency [6] | Potency [7] | Potency [8] | Potency [9] | Potency [10] | Potency [11] | Potency [12] | Potency [13] | outcome [14] | Potency [15] | Potency [16] | outcome [17]

O=C1OC(=O)c2c(Cl)c(Cl)c(Cl)c(Cl)c21
inactive: Potency [1] | Potency [2] | Potency [3] | Potency [4] | Potency [5] | Potency [6] | Potency [7] | Potency [8] | Potency [9] | Potency [10] | Potency [11] | Potency [12] | Potency [13] | outcome [14] | Potency [15] | Potency [16] | outcome [17]

Cc1c(C(=O)O)cccc1[N+](=O)[O-]
inactive: Potency [1] | Potency [2] | Potency [3] | Potency [4] | Potency [5] | Potency [6] | Potency [7] | Potency [8] | Potency [9] | Potency [10] | Potency [11] | Potency [12] | Potency [13] | outcome [14] | Potency [15] | Potency [16] | outcome [17] | activation [18] -4.24%

C=Cc1ccc(C=C)cc1
inactive: Potency [1] | Potency [2] | Potency [3] | Potency [5] | Potency [6] | Potency [7] | Potency [8] | Potency [9] | Potency [10] | Potency [12] | Potency [13] | outcome [14] | Potency [15] | Potency [16] | outcome [17] | Potency [19]

Cc1ccccc1Br
inactive: Potency [1] | Potency [2] | Potency [3] | Potency [4] | Potency [5] | Potency [6] | Potency [7] | Potency [8] | Potency [9] | Potency [10] | Potency [11] | Potency [12] | Potency [13] | outcome [14] | Potency [15] | Potency [16] | outcome [17]

CCN(C(=O)N(CC)c1ccccc1)c1ccccc1
inactive: Potency [1] | Potency [2] | Potency [3] | Potency [4] | Potency [5] | Potency [6] | Potency [7] | Potency [8] | Potency [9] | Potency [10] | Potency [11] | Potency [12] | Potency [13] | outcome [14] | Potency [15] | Potency [16] | outcome [17]

CCCCC=O
inactive: Potency [1] | Potency [2] | Potency [3] | Potency [4] | Potency [5] | Potency [6] | Potency [7] | Potency [8] | Potency [9] | Potency [10] | Potency [11] | Potency [12] | Potency [13] | outcome [14] | Potency [15] | Potency [16] | outcome [17]

BrC/C=C/CBr
inactive: Potency [1] | Potency [2] | Potency [3] | Potency [4] | Potency [5] | Potency [6] | Potency [7] | Potency [8] | Potency [9] | Potency [10] | Potency [11] | Potency [12] | Potency [13] | outcome [14] | Potency [15] | Potency [16] | outcome [17]

Nc1nc(-c2ccccc2)cs1
inactive: Potency [1] | Potency [2] | Potency [3] | Potency [4] | Potency [5] | Potency [6] | Potency [7] | Potency [8] | Potency [9] | Potency [10] | Potency [11] | Potency [12] | outcome [14] | Potency [15] | Potency [16] | outcome [17]

CC(O)COC(C)(C)C (stereo not given)
inactive: Potency [1] | Potency [2] | Potency [3] | Potency [4] | Potency [5] | Potency [6] | Potency [7] | Potency [8] | Potency [9] | Potency [10] | Potency [11] | Potency [12] | outcome [14] | Potency [15] | Potency [16] | outcome [17]

O=[N+]([O-])c1ccc(Cl)cc1Cl
inactive: Potency [1] | Potency [2] | Potency [3] | Potency [4] | Potency [5] | Potency [6] | Potency [7] | Potency [8] | Potency [9] | Potency [10] | Potency [11] | Potency [12] | Potency [13] | Potency [16] | outcome [17]

O=Cc1ccccc1Cl
inactive: Potency [1] | Potency [2] | Potency [3] | Potency [4] | Potency [5] | Potency [6] | Potency [7] | Potency [8] | Potency [9] | Potency [10] | Potency [11] | Potency [12] | Potency [13] | outcome [14] | Potency [15] | Potency [16] | outcome [17]
